An excerpt weighted towards active compounds, which were near 0.36% of everything screened.
Ba CapD inh – inhibitors of Bacillus anthracis CapD enzyme; purified CapD enzyme, fluorescence intensity read-out; hits give low values; z-score (test concentration not listed); 140,000 tested, 0.23% active; AID 492967; in the data active = z-score mostly below about -2.9, no sharp cut-off; inactive = mostly above about -1.9
AID504770 – E. coli YBA685 growth inhibition, screen for V. cholerae RctB inhibitors | E. coli YBA685 rctB-dependent plasmid, OD600 growth, 3 h; hits give low values | z-score (concentration not given with the values) | 130,000 tested, 0.27% active; in the data active = z-score below about -2, passing the limit was not always enough
Active calls of the source: *.

`O=C(CSc1nnc(Cc2cc(=O)[nH]c(=O)[nH]2)n1-c1ccccc1)N1CCCC1` gave Ba CapD inh -0.125 and AID504770 0.7.
For CC(C)c1ccccc1NC(=O)CC(C)(C)C the results were AID504770 -0.6.
`CC1CS/C(=C(/C(=O)O)C(=O)/C=C/c2cccc(O)c2)S1` (centres undefined) gave Ba CapD inh -5.43* and AID504770 0.
For NC(=O)CSc1nnc(-c2ccccc2)n1-c1ccccc1 the results were AID504770 0.4.
For Cc1cc(C(=O)CSc2cc(C(=O)c3nccn3C)c3ccccc3n2)c(C)n1C1CC1 the results were AID504770 -1.1.
NC(=O)COC(=O)c1n[nH]c2ccccc12 was read as AID504770 -3.5*.
O=C(O)c1cccc(C(=O)O)c1Br was read as Ba CapD inh -0.335 and AID504770 -3.
O=C(O)c1ccc([N+](=O)[O-])c2c1NC(c1ccc([N+](=O)[O-])cc1)C1CC=CC21 (centres undefined) was read as Ba CapD inh -0.525.
O=c1c2ccccc2c2nc3c(=O)c4ccccc4c3nc12 was read as AID504770 -0.05.
Screening OC(CNCc1ccc(Cl)c(Cl)c1)(c1ccccc1)c1ccc(F)cc1 (centres undefined) returned Ba CapD inh -0.38.
Screening CC1(C)CC(=O)C2=C(C1)c1c(ccc3ccccc13)NC2c1ccc(-c2cccc([N+](=O)[O-])c2)o1 (centres undefined) returned Ba CapD inh 0.86.
For O=C(c1ccccc1C(F)(F)F)N1CCc2ccccc21 the results were AID504770 -0.4.
Screening Cc1noc(C)c1COC(=O)C(Cc1ccccc1)NC(=O)c1cccs1 (centres undefined) returned AID504770 -0.45.
CC(C)CS(=O)(=O)C1=NN2C(=N)/C(=C\c3ccco3)C(=O)N=C2S1 was read as Ba CapD inh -4.13* and AID504770 0.15.
Screening O=C(NCCN1CCN=C1c1ccccc1)c1ccccc1 returned Ba CapD inh 0.14 and AID504770 -0.75.
Screening Cc1ccc(C)n1-c1cc(Cl)ccc1C(=O)O returned Ba CapD inh -5.49* and AID504770 1.1.
c1ccc2nc(-c3cn[nH]c3-c3ccncc3)ccc2c1 was read as Ba CapD inh 5.47.
Screening O=C(NN1S(=O)(=O)c2ccccc2S1(=O)=O)c1nc[nH]c1C(=O)Nc1ccccc1 returned Ba CapD inh -0.78.
For COC(=O)Cc1nc(N2CCN(Cc3ccccc3)CC2)c2c(C)c(C)sc2n1 the results were Ba CapD inh 0.13.
For O=C(Nc1nccs1)C1CCN(S(=O)(=O)c2cccnc2)CC1 the results were Ba CapD inh -0.38 and AID504770 -0.75.
Screening O=C(CSc1nc2cc(C(=O)NCCCN3CCOCC3)ccc2c(=O)n1CC1CCCO1)c1ccccc1 (centres undefined) returned Ba CapD inh 0.495.
COC(C(=O)O)c1ccccc1 (centres undefined) was read as Ba CapD inh -0.45 and AID504770 -0.1.
`CC(C)CC1(c2ccccc2)NC(=O)NC1=O` (centres undefined) gave AID504770 -0.9.
For N/C(=N\OC(=O)c1ccccc1)c1cccnc1 the results were AID504770 -1.
CC(=O)Oc1ccc(C2Nc3c(C(=O)O)ccc([N+](=O)[O-])c3C3C=CCC32)cc1 (centres undefined) was read as Ba CapD inh -2.67*.
For Cc1occc1-c1nnc(SCC(=O)c2ccc3c(c2)CCN3S(C)(=O)=O)n1C the results were AID504770 -0.9.
NC(=O)Oc1cccc2ccccc12 was read as Ba CapD inh 2.44 and AID504770 -1.55.
For CCOc1ccccc1-n1nnnc1SCC(=O)c1ccc(CNC(C)=O)o1 the results were AID504770 0.
`CCOC(=O)c1c(C)cc(C)[nH]c1=O` gave Ba CapD inh 16.5 and AID504770 0.35.
CCn1cc(C(=O)NN)c(=O)c2cc(F)c(N3CCCC3)cc21 was read as Ba CapD inh 0.33 and AID504770 -0.75.
For Fc1ccccc1C1N(Cc2ccccc2)CCN1Cc1ccccc1 the results were Ba CapD inh -0.3.
For O=C(CCC1CCCCC1)Nc1ccc(-c2cn3cccnc3n2)cc1 the results were Ba CapD inh -4.46* and AID504770 -0.5.
O=C(COCc1cc(-c2ccc3c(c2)OCO3)on1)Nc1ccc(OC(F)(F)F)cc1 was read as Ba CapD inh 0.195 and AID504770 -2.55*.
For O=C1NC(=S)N(c2ccccc2)C(=O)/C1=C/C=C/c1ccco1 the results were Ba CapD inh -1.01 and AID504770 -1.25.
For O=C(CSc1nnc(-c2ccccc2)c(-c2ccccc2)n1)c1ccccc1 the results were Ba CapD inh -0.17.
CCOC(=O)c1c(C)cc(C)[nH]c1=S was read as Ba CapD inh -4.85* and AID504770 -0.75.
For COC(=O)c1ccccc1NC(=O)c1sc2nc(C)nc(N3CCN(c4ccccn4)CC3)c2c1C the results were Ba CapD inh -1.01.
Screening CC(=O)[O][Hg][c]1ccccc1 returned Ba CapD inh 0.04 and AID504770 -5.2*.
`COc1ccc(-c2nc3ccc(C(=O)N4CCN(c5cc(C)ccc5C)CC4)cc3nc2-c2ccc(OC)c(OC)c2)cc1OC` gave Ba CapD inh -0.975.
Cc1c(C)[n+]([O-])c2ccc3c(non3O)c12 was read as Ba CapD inh -3.23 and AID504770 -2.2*.
Screening Cc1ccc(C)c(NC(=O)CN(C)C(=O)COc2ccccc2C#N)c1 returned AID504770 -3.5*.
For CN(C)/C=C/C(=O)c1cccs1 the results were Ba CapD inh -4.92* and AID504770 -0.9.
CCCOc1ccc(-c2nc(NCCN)c3ccccc3n2)cc1 was read as Ba CapD inh 19.5 and AID504770 -3.05*.
Cc1cc(N2CCN(C)CC2)nc(SC(C(=O)O)c2ccccc2)n1 (centres undefined) was read as AID504770 -0.95.
Screening CCCCN(CC)Cc1ccc(CNC(=O)Nc2ccccc2)o1 returned Ba CapD inh -5.07* and AID504770 -1.2.
Cc1cc(C)c2c(/N=N/N3CCCCCC3)[nH]nc2n1 was read as Ba CapD inh -0.245 and AID504770 -3.95*.
Cc1cc(C(=O)O)ccc1-c1ccc(/C=C2\SC(=S)NC2=O)o1 was read as Ba CapD inh -9.45* and AID504770 1.5.
C=CCN(CC=C)C(=O)C[n+]1cccc(C(N)=O)c1 was read as Ba CapD inh 0.175 and AID504770 0.2.
For CC1=NN(c2ccccc2)C(=O)/C1=C/c1cn(CC(O)CN2CCCCC2)c2ccccc12 (centres undefined) the results were Ba CapD inh -4.83* and AID504770 -0.5.
`Cc1ccc(/C=C2/SC(=O)N(CCC(=O)N3CCN(C)CC3)C2=O)cc1` gave Ba CapD inh -0.82 and AID504770 -0.25.
CCS(=O)(=O)C1=NSC2=NC(=O)/C(=C\c3ccco3)C(=N)N21 was read as Ba CapD inh -3.41 and AID504770 -0.45.
`CC1(C)OC2OC(C(=O)NNC(=O)CCCOc3ccc(Cl)cc3Cl)C3OC(C)(C)OC3C2O1` (centres undefined) gave Ba CapD inh -0.195.
`CN(C)C(=O)/C(=C/C=C/c1ccccc1)NC(=O)c1ccccc1` gave Ba CapD inh -3.1 and AID504770 0.75.
CN(C)S(=O)(=O)c1ccc(C(=O)NN2CC(=O)NC2=O)cc1 was read as AID504770 0.1.
For COC(=O)C(=C/C=C/c1ccccc1)C(=O)OC the results were Ba CapD inh -4.48* and AID504770 -0.15.
Screening CCc1ccc(C2(O)CC(C(F)(F)F)=NN2C(=O)c2ccc([N+](=O)[O-])cc2)cc1 (centres undefined) returned Ba CapD inh 0.03.
Screening NC(=O)CSc1nnc(Cc2cc(=O)[nH]c(=O)[nH]2)n1-c1ccccc1 returned Ba CapD inh -5.03* and AID504770 -0.35.

Screens from PubChem.
